Assay outcomes (PubChem BioAssay)
Only some compounds are listed: those with a hit (about 2.8% of all), similar ones and a draw of the others.
B2AR arrestin: recruits beta-arrestin to the human beta2-adrenergic receptor | P07550 | beta-arrestin recruitment to beta2AR, cell-based reporter | Potency, µM (highest dose often 46.1 µM), most hits filed as activators | 330,000 tested, 0.02% active | AID 492947; active = well fitted activation curve with a large enough effect; inconclusive = small, poorly fitted or top-dose-only effect; also: nearly all actives have a fitted effect of over 65% in size
Target sequence (P07550 whole entry, looked up): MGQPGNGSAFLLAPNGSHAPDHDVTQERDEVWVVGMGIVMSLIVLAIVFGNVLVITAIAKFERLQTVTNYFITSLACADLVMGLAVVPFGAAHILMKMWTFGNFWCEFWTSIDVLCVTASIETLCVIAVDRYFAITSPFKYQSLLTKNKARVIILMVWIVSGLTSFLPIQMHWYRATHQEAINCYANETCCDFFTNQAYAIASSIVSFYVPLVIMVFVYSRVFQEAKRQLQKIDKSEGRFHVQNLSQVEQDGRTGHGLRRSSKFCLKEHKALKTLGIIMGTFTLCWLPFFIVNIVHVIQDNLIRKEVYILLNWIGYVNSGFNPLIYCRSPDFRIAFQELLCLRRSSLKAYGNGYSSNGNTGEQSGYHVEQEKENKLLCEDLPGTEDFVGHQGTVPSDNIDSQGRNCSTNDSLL
DRD3 antagonist: blocks the human D3 dopamine receptor | 360,000 tested, 2.5% active | D3R cells, DiscoveRx beta-arrestin luminescence, antagonist mode; hits give low values | max response, negative = inhibition, % | P35462; in the data active = max response below about -50%; inconclusive = no clear call, values can overlap the other calls
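Cells plated overnight at 1500 cells/well, then exposed to library compounds with dopamine controls for 90 minutes at 37 degrees C. DiscoveRx reagent added for 30–60 minutes at room temperature; luminescence read, quantitative HTS format.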
Giardia killer: kills Giardia lamblia | Giardia lamblia trophozoite viability | activity change, % at 7.66 µM, hits read low | 340,000 tested, 0.15% active | AID 540267; in the data active = activity change below about -80%; inconclusive = between about -30% and that limit;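 also: parasites exposed to compound for two days anaerobically before the ATP read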
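Compounds were tested on trophozoites seeded at 100 cells/well and held 48 hrs at 37 deg C anaerobically. An ATP-based luminescent kit measured the remaining live cells.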
D3 ag: activates the human D3 dopamine receptor; D3R DiscoveRx beta-arrestin cells, luminescence, 90 min; max activation, %; 410,000 tested, 0.58% active; P35462; AID 652048; in the data active = max activation above about 30%
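Cells at 1500/well, incubated overnight, then treated with pinned compounds (dopamine as control) for 90 min at 37 degrees C. DiscoveRx reagent added for 30 - 60 minutes at room temperature; luminescence read.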
Each line names hits and unclear results; the compound was inactive in the other large screens.

Cc1nn(-c2ccc(Cl)cc2)c(=O)c2ccccc12	none
COc1ccc(CCN(C)C2CCCN(C(=O)c3sccc3C)C2)cc1OC (stereo not drawn)	DRD3 antagonist -63.7
S=C(NCCCc1cnc[nH]1)NCCCN(Cc1ccc(Cl)cc1)c1ncc(Br)cn1	none (no result: B2AR arrestin, DRD3 antagonist, D3 ag)
COc1ccc(C(=O)C(=NNc2ccccc2)c2ccc(OC)cc2)cc1	none (no result: B2AR arrestin)
CCC(C(=O)NCCc1ccccc1)n1nc(C)n2c(cc3sccc32)c1=O (stereo not drawn)	none (no result: B2AR arrestin, DRD3 antagonist, Giardia killer)
CC(C)(C)Nc1nc(Cl)nc(NC(C)(C)C)n1	none
CC(=O)c1cccc(NC(=O)NCCc2c[nH]c3ccccc23)c1	none
O=c1c2ccccc2sn1-c1ccccc1	DRD3 antagonist -98.0
COC(=O)c1ccccc1NC(=O)CN1CCN(C23CC4CC(CC(C4)C2)C3)CC1	DRD3 antagonist -76
Fc1ccccc1N1CCN(c2ncnc3onc(-c4ccc(Cl)cc4)c23)CC1	none (no result: B2AR arrestin, DRD3 antagonist, Giardia killer)
COc1cc(S(=O)(=O)N2CCN(C)CC2)ccc1Cl	DRD3 antagonist -87
CC1O[C@@H](OCC2O[C@@H](Oc3cc(O)c4c(c3)OC(c3ccc(O)cc3)CC4=O)[C@H](O)[C@@H](O)[C@@H]2O)[C@H](O)[C@H](O)[C@H]1O (stereo partly drawn)	DRD3 antagonist -58
COC(=O)C1Cc2c([nH]c3ccccc23)C2(CCN(Cc3ccccc3)CC2)N1 (stereo not drawn)	DRD3 antagonist -93
Cc1ccc2oc(=O)cc(CN3CCN(C/C=C/c4ccccc4)CC3)c2c1	DRD3 antagonist -60
COCCCNC(=O)c1ccc(-c2nc(CS(=O)(=O)c3ccc(C)cc3)c(C)o2)cc1	none (no result: B2AR arrestin, DRD3 antagonist, Giardia killer)
CCC1CCCCN1C(=O)Cn1c(=O)n(CCCCCC(=O)NCc2ccc(F)cc2)c(=O)c2sccc21 (stereo not drawn)	none (no result: B2AR arrestin, DRD3 antagonist, Giardia killer)
C[C@]12CCC(=O)C=C1CC[C@@H]1[C@@H]2[C@@H](O)C[C@@]2(C)[C@H]1CC[C@]2(O)C(=O)COP(=O)(O)O	none (no result: B2AR arrestin, DRD3 antagonist, Giardia killer)
CCOc1ccc(CCNC(=O)c2ccc3c(c2)nc2n3CCOC2)cc1OCC	none (no result: B2AR arrestin, DRD3 antagonist, Giardia killer)
CCOc1ccc(-c2csc(NC(=O)CSC3=NC(=O)CN3C(C)=O)n2)c2ccccc12	none
COc1cc2sc3ccc(-c4ccc(CN5CCOCC5)cc4)cc3c(=O)c2cc1OC	B2AR arrestin inconclusive, Giardia killer inconclusive, D3 ag 118
COC(=O)C1=C(C(C)=O)C(c2ccc(C)cc2)n2nnnc2N1 (stereo not drawn)	DRD3 antagonist inconclusive
COc1ccccc1N=C1NC(=O)/C(=C/c2ccc(N(C)C)cc2)S1	DRD3 antagonist -95
c1ccc(COc2cccc(CN3CCN(c4ccccn4)CC3)c2)cc1	D3 ag 39 (no result: B2AR arrestin)
CCOC(=O)N1CCC(NCCNC(=O)c2ccc(F)cc2)CC1	none
O=c1[nH]cnc2sc3c(c12)CN(Cc1ccccc1)CC3	D3 ag 60
CC1=NOC(=O)/C1=C\c1ccc(-c2cc(Cl)ccc2Cl)o1	DRD3 antagonist -63
CC1(C(=O)NCc2ccccc2)Cc2c(-c3ccc(C(N)=O)cc3)ccnc2O1 (stereo not drawn)	DRD3 antagonist inconclusive, D3 ag 58.5 (no result: B2AR arrestin, Giardia killer)
CSCC[C@H](NC(=O)c1ccc(Cl)c([N+](=O)[O-])c1)c1nc2ccccc2[nH]1	DRD3 antagonist -94.7
O=C(Nc1nc2c(s1)CCCC2)c1cc(-c2ccncc2)nc2ccccc12	DRD3 antagonist inconclusive
COc1ccc(-c2nc(C#N)c(N3CCc4ccccc4C3)o2)cc1OC	D3 ag 36
Cc1cccc(-c2nc(Cn3c(SCc4cc(C)ccc4C)nc4ccncc43)c(C)o2)c1	none (no result: B2AR arrestin, DRD3 antagonist, Giardia killer)
COc1cc(OC)c(NC(=O)C(C)n2nc(-c3ccc(C)c(C)c3)ccc2=O)cc1Cl (stereo not drawn)	none (no result: B2AR arrestin, DRD3 antagonist, Giardia killer)
COc1cccc(N2CCN(c3ncnc4c3cnn4-c3ccc(C)cc3C)CC2)c1	D3 ag 39
CC1=C/C(=N\OS(=O)(=O)c2ccccc2)C(C(C)C)=CC1=O	B2AR arrestin inconclusive
COC(=O)c1cc(C)nc2c1c(=O)nc(SCc1cccc(C)c1)n2C1CC1	none (no result: B2AR arrestin, DRD3 antagonist, Giardia killer)
Cc1ccccc1-c1nc(S(=O)(=O)c2ccc(Cl)cc2)c(NCCN2CCOCC2)o1	DRD3 antagonist inconclusive
COc1ccccc1N1CCN(C(=O)c2ccc(CN3CCOCC3)cc2)CC1	none
CO/N=C(/c1nonc1N)N1CCN(c2ccc([N+](=O)[O-])cc2)CC1	none
Cc1ccc(CN2CCN(c3ccccn3)CC2)s1	DRD3 antagonist inconclusive, D3 ag 60
Cn1c(CCNC(=O)c2ccc(F)cc2)nc2ccccc21	DRD3 antagonist -66
Cc1ccc(Oc2ncccc2NC(=O)CC2(CC(=O)O)CCCC2)c2c1CCC2	none
CC(C)CCn1c(=O)c2ccccc2n2c(CN3CCOCC3)nnc12	DRD3 antagonist -54
CC(C)Cn1c(=O)c2ccccc2n2c(CCC(=O)Nc3ccc(F)c(F)c3)nnc12	none (no result: B2AR arrestin, DRD3 antagonist, Giardia killer)
CN1CCCN(CC(O)COCc2cccs2)CC1 (stereo not drawn)	none
CCOC(=O)[C@H](CS)NCCN[C@@H](CS)C(=O)OCC	none (no result: B2AR arrestin, DRD3 antagonist, Giardia killer)
O=C(CSc1ccc2ccccc2c1)NCCc1ccc(O)c(O)c1	D3 ag 69
CN(CCO)CC(O)CN(c1ccccc1)c1ccccc1 (stereo not drawn)	DRD3 antagonist -51
C=CC[C@@H]1Cc2c(Br)ccc(Br)c2[C@@H](CC=C)N1	D3 ag 32
O=[N+]([O-])c1ccc(/C=N/n2c(COc3ccccc3)n[nH]c2=S)cc1	DRD3 antagonist -89.7
COc1ccccc1N1CCN(S(=O)(=O)c2ccccc2)CC1	none
CC(CNC(=O)CCC(=O)N1CCOc2ccc(Cl)cc21)c1ccccc1 (stereo not drawn)	DRD3 antagonist -50
COc1ccc(CNc2nc3nc(C)cc(C)n3n2)cc1OC	DRD3 antagonist -56
C(=C\c1ccccc1)/CN1CCN(C(c2cc3ccccc3o2)c2nnnn2Cc2ccccc2)CC1 (stereo not drawn)	DRD3 antagonist -103.9 (no result: B2AR arrestin, Giardia killer)
COc1cc(N2C(=O)C=CC2=O)ccc1N1C(=O)C=CC1=O	DRD3 antagonist -68 (no result: B2AR arrestin)
CSc1ncc2c(n1)-c1ccccc1N(Cc1ccc(Cl)cc1)S2(=O)=O	none (no result: B2AR arrestin, DRD3 antagonist, Giardia killer)
COc1ccc(CNCCC(c2ccccc2)c2ccc3c(c2)OCO3)cc1 (stereo not drawn)	DRD3 antagonist -74
COc1ccccc1N(CC(=O)N1CCC(C)CC1)S(=O)(=O)c1ccc(C)cc1	none (no result: B2AR arrestin, DRD3 antagonist, Giardia killer)
Cc1ccc(S(=O)(=O)Nc2ccc3nc(-c4cccc(Cl)c4)oc3c2)cc1	none (no result: B2AR arrestin, DRD3 antagonist, Giardia killer)
CCc1ccc2nc(N(Cc3cccnc3)C(C)=O)sc2c1	none (no result: B2AR arrestin, DRD3 antagonist, Giardia killer)
CC1CCN(C(=O)CSc2c3c(nc4ccc(Cl)cc24)CCCC3)CC1	D3 ag 69 (no result: B2AR arrestin, DRD3 antagonist, Giardia killer)
Cc1ccc(Cl)cc1N1CCN(C(=O)c2ccc3c(c2)N(Cc2ccccc2)CCS3)CC1	none (no result: B2AR arrestin, DRD3 antagonist, Giardia killer)
O=C(CSc1nnc(-c2ccccc2F)n1C1CC1)NC(=O)c1cccc([N+](=O)[O-])c1	DRD3 antagonist -57
O=C(N/N=C/c1ccc(Br)s1)c1c[nH]c2ccccc12	DRD3 antagonist -55
O=C1CN(C(=O)c2cccc(Br)c2)C(c2ccccc2)c2cc(Cl)ccc2N1 (stereo not drawn)	none (no result: B2AR arrestin, DRD3 antagonist, Giardia killer)
CCc1nc2c(OCC3CCCCC3)cccn2c1N(C)C(=O)c1ccccc1F	DRD3 antagonist -57 (no result: B2AR arrestin, Giardia killer)
CCOC(=O)C1(CCOc2ccccc2)CCN(Cc2ccc(OC)cc2)CC1	DRD3 antagonist -72 (no result: B2AR arrestin)
O=S(=O)(Cc1ccccc1)N1CCC(N2CCN(c3ccccc3)CC2)CC1	DRD3 antagonist inconclusive, D3 ag 69
C[C@H](CO)N1C[C@H](C)[C@@H](CN(C)Cc2ccncc2)Oc2ncc(Br)cc2C1=O	DRD3 antagonist -114 (no result: B2AR arrestin, Giardia killer)
O=C(Nc1ccc(C(F)(F)F)cc1)C1(c2cccs2)CCOCC1	none (no result: B2AR arrestin, DRD3 antagonist, Giardia killer)
